From PubChem BioAssay AID651710 (Broad Institute, 2012) come the findings set out here.

In all, about 360,000 compounds went through this assay and about 1,600 (0.44%) were called active.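 The calls were made as follows: active = every replicate showing at least 50% inhibition; inconclusive = mean inhibition at least 50% but not in every replicate; inactive = the rest.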 This excerpt belongs to a sample that is enriched for actives.

The target of the assay is DNA repair protein RAD52 homolog (Homo sapiens) (UniProt P43351). The assay is described as follows: blockers of RAD52 strand annealing activity – biochemical, FRET, single point, set 2, primary screen (AID 651710). To be noted: recombinant RAD52 DNA annealing, FRET fluorescence; at 18.7 µM; stronger effect = higher value.
DNA repair protein RAD52 homolog (Homo sapiens), sequence (P43351 whole entry, looked up): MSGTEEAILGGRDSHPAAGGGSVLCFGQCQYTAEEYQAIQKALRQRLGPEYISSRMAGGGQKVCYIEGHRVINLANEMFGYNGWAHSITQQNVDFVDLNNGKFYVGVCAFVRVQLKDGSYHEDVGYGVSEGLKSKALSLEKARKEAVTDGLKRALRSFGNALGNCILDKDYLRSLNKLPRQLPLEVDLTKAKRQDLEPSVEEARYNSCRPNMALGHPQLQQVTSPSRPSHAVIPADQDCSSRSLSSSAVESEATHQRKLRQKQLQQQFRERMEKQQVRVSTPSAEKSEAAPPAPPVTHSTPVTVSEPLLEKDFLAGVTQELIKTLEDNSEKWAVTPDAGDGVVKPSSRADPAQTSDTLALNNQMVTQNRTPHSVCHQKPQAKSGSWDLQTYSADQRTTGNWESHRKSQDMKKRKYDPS
In the case of `CCCCCCCCCCCCn1ccc(=N)cc1`, the inhibition is 50% (active).
For `O=C(NC[C@@H]1CC[C@H]2NC[C@H]2O1)C1CCCC1`, the inhibition was -11.1% (inactive).
Consider `COc1ccc2c(c1O)-c1cccc3c1[C@@H](C2)N(C)CC3`, for which the inhibition was 60.5% (active).
Turning to `O=C(O)[C@H]1[C@H](CO)[C@H]2Cn3c(cccc3=O)[C@@H]1N2C(=O)c1ccccc1`, the inhibition was 2.96% (inactive).
The value for `COC1=C[C@@H]2[C@@H]3Cc4ccc(OC)c(O)c4[C@]2(CCN3C)CC1=O` was -9.71% (inactive); that for `O=C(Cc1ccncc1)N1CCCCN2[C@H](CO)[C@@H](c3ccc(C#CC4(O)CCCC4)cc3)[C@H]2C1` was 1.26% (inactive); that for `COc1cccc(-c2ccc([C@H]3[C@H]4CN(C(=O)Cc5ccncc5)CCCCN4[C@H]3CO)cc2)c1` was -63.8% (inactive).
For `COc1ccc(C#Cc2ccc([C@H]3[C@H](CO)N4CCCCN(C(=O)Cc5ccccc5)C[C@@H]34)cc2)cc1` the value was -26.3% (inactive); for `CC1=CC(=Cc2sc3ccccc3[n+]2C)C=C(C)O1`, 60.3% (active).
With `C[C@@H]1CN([C@H](C)CO)C(=O)CCCn2cc(nn2)CO[C@@H]1CN(C)C(=O)Oc1cccc2ccccc12`, the inhibition was -6.69% (inactive).
The value for `C[N+]1(C)CCOC(O)(c2ccc(-c3ccc(C4(O)C[N+](C)(C)CCO4)cc3)cc2)C1` (stereo not given) was 70.8% (active); that for `COC(=O)[C@H]1[C@H](CO)[C@H]2Cn3c(ccc(C4=CCCC4)c3=O)[C@@H]1N2C(=O)CC1CC1` was -4.86% (inactive); that for `COc1c(O)ccc2c1-c1c3c(cc4c1C(C2)N(C)CC4)OCO3` (stereo not given) was 6.1% (inactive).
For `COc1ccc2c(c1)[C@@]13CCCCC1[C@@H](C2)NCC3` (stereo not given in full) the value was -7.04% (inactive); for `O=C(O)[C@H]1[C@H](CO)[C@H]2Cn3c(ccc(-c4ccccc4F)c3=O)[C@@H]1N2C(=O)c1cccnc1`, 6.1% (inactive).
The value for `OC[C@@H]1[C@H]2c3ccccc3NC[C@H]2N1Cc1cccnc1` was 0.281% (inactive).
Take `O=c1[nH]c2ccccc2n1C1CCN(C(c2ccccc2)c2nnnn2Cc2ccccc2)CC1` (stereo not given): the inhibition is -11.7% (inactive).
The value for `N#Cc1cccc(-c2ccc([C@H]3[C@@H](CO)N4CCCCN(C(=O)Cc5cccnc5)C[C@@H]34)cc2)c1` was -17% (inactive); that for `O=C(Cc1ccncc1)N1CCCCN2[C@@H](CO)[C@H](c3ccc(-c4ccncc4)cc3)[C@@H]2C1` was -1.75% (inactive); that for `O=C(Cc1ccncc1)N1CCCCN2[C@@H](CO)[C@H](c3ccc(C#CC4(O)CCCC4)cc3)[C@@H]2C1` was -1.57% (inactive).
Regarding `CCC(C)NC1(c2ccccc2)CCCCC1` (stereo not given), the inhibition was -8.77% (inactive).
The value for `CCOc1cccc(=NC2CCCCC2)c2c(C)[nH]c(C)c12` was 79.1% (active).
The value for `Clc1ccc([C@@H]2CC3CCC2N3)cn1` (stereo not given in full) was -8.46% (inactive); that for `O=C(Cc1ccccc1)N1CCCCN2[C@H](C1)[C@H](c1ccc(C#CC3(O)CCCC3)cc1)[C@@H]2CO` was -14.9% (inactive); that for `O=C(Cc1cccnc1)N1CCCCN2[C@@H](CO)[C@H](c3ccc(C#CC4CCCC4)cc3)[C@@H]2C1` was 11.6% (inactive).
